Laboratory results: PubChem BioAssay (NCI)
The panel holds about 83,000 compounds, 20% with a hit somewhere; the sample as a whole holds those more often.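 Negative percent growth values reflect cell death: -40 means 40% of the cells present at the start died, and -100 means all died.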 Activity calls are given as the source filed them. Rule for the calls: active = growth percent below 10; inactive = the rest.

Tests used:
Assay in all cases: NCI-60 one-dose screen, 48 h (100 = growth as untreated, 0 = no growth, -100 = all killed)
Conditions in all cases: 10 µM unless noted
NCI-H23 lung = system: NCI-H23 lung
NCI-H226 lung = system: NCI-H226 lung
NCI-H322M lung = system: NCI-H322M lung
HOP-62 NSCLC = system: HOP-62 NSCLC
NCI-H522 lung = system: NCI-H522 lung
A549/ATCC NSCLC = system: A549/ATCC NSCLC
786-0 renal = system: 786-0 renal
COLO 205 colon = system: COLO 205 colon
DU-145 prostate = system: DU-145 prostate
K-562 leukemia = system: K-562 leukemia
MALME-3M melanoma = system: MALME-3M melanoma
MDA-MB-231 breast = system: MDA-MB-231 breast
RXF 393 renal = system: RXF 393 renal
SF-268 CNS = system: SF-268 CNS
SF-295 CNS = system: SF-295 CNS
SF-539 CNS = system: SF-539 CNS
UACC-257 melanoma = system: UACC-257 melanoma
M14 melanoma = system: M14 melanoma
NCI-H460 lung = system: NCI-H460 lung
HOP-92 NSCLC = system: HOP-92 NSCLC

Measured: growth

CCCCOC(=O)OCc1cc(=O)c(O)co1
inactive: NCI-H23 lung 95.3% | NCI-H226 lung 94.3% | NCI-H322M lung 94.1% | HOP-62 NSCLC 109% | NCI-H522 lung 91.1% | A549/ATCC NSCLC 102% | 786-0 renal 98.6% | COLO 205 colon 111% | DU-145 prostate 113% | K-562 leukemia 97.4% | MALME-3M melanoma 102% | MDA-MB-231 breast 114% | RXF 393 renal 113% | SF-268 CNS 105% | SF-295 CNS 96.3% | SF-539 CNS 100% | UACC-257 melanoma 104% | M14 melanoma 106%

CCCc1cc(NC)nc(S(=O)(=O)CC)n1
inactive: NCI-H23 lung 102% | NCI-H226 lung 108% | NCI-H322M lung 106% | HOP-62 NSCLC 110% | NCI-H460 lung 110% | NCI-H522 lung 95.9% | 786-0 renal 101% | COLO 205 colon 120% | DU-145 prostate 109% | K-562 leukemia 97.7% | MALME-3M melanoma 110% | MDA-MB-231 breast 109% | RXF 393 renal 108% | SF-268 CNS 98.4% | SF-295 CNS 99.9% | SF-539 CNS 100% | UACC-257 melanoma 106% | M14 melanoma 99.8%

CC1=C(CCC(C)N(C)Cc2ccc(OCCCN3CCCC3)cc2)C(C)(C)CCC1 (stereo unspecified)
active: NCI-H522 lung -52.2% | COLO 205 colon -78.8% | K-562 leukemia -22.2% | MALME-3M melanoma -89.4% | MDA-MB-231 breast -43.6% | RXF 393 renal -37.5% | SF-295 CNS -4.45% | SF-539 CNS -79% | UACC-257 melanoma -74.3%
inactive: NCI-H23 lung 64% | NCI-H226 lung 85.5% | NCI-H322M lung 55.5% | HOP-62 NSCLC 36.6% | HOP-92 NSCLC 27.3% | A549/ATCC NSCLC 37.8% | 786-0 renal 17.3% | DU-145 prostate 65.3% | SF-268 CNS 48.2%

Cn1cc(-c2csc(-c3ccc(Cl)cc3)n2)c2cccnc21
active: NCI-H23 lung -49.3% [100 µM] | NCI-H226 lung -14.3% [100 µM] | NCI-H322M lung -8.35% [100 µM] | HOP-62 NSCLC -53.7% [100 µM] | HOP-92 NSCLC -69.2% [100 µM] | NCI-H522 lung 9.55% [100 µM] | A549/ATCC NSCLC 9.96% [100 µM] | 786-0 renal -61.4% [100 µM] | COLO 205 colon -65.8% [100 µM] | DU-145 prostate -70.5% [100 µM] | K-562 leukemia 3.35% [100 µM] | MALME-3M melanoma -9.47% [100 µM] | MDA-MB-231 breast -46.5% [100 µM] | RXF 393 renal -7.46% [100 µM] | SF-268 CNS -33.6% [100 µM] | SF-295 CNS -20.3% [100 µM] | SF-539 CNS -63.8% [100 µM] | UACC-257 melanoma -35.6% [100 µM] | M14 melanoma -62.3% [100 µM]

CCN(CC)CCOc1ccc(C(=C(C)c2ccc(Cl)cc2)c2ccc(OCCN(CC)CC)cc2)cc1
active: NCI-H23 lung 3.75% | NCI-H322M lung -29.9% | HOP-62 NSCLC -61.5% | HOP-92 NSCLC 6.28% | NCI-H522 lung -67.2% | A549/ATCC NSCLC -68.9% | 786-0 renal -97.6% | COLO 205 colon -68.7% | DU-145 prostate -36.4% | K-562 leukemia -37.2% | MALME-3M melanoma -84.1% | MDA-MB-231 breast -84.9% | RXF 393 renal -73.7% | SF-268 CNS -37.9% | SF-295 CNS -77.6% | SF-539 CNS -92.6% | UACC-257 melanoma -69.9% | M14 melanoma -89.8%
inactive: NCI-H226 lung 103%

CCOC(=O)c1c(NC(=O)c2ccc(C(C)C)cc2)sc2c(CN(C)C)c(O)ccc12
active: 786-0 renal -50.5% | COLO 205 colon -24.5% | K-562 leukemia -31.3% | MALME-3M melanoma -45.5% | SF-295 CNS 4.37% | M14 melanoma -64%
inactive: NCI-H23 lung 82.2% | NCI-H226 lung 85.2% | NCI-H322M lung 79.2% | HOP-62 NSCLC 89.9% | HOP-92 NSCLC 69.5% | NCI-H522 lung 97.2% | A549/ATCC NSCLC 77% | DU-145 prostate 78.2% | MDA-MB-231 breast 58.4% | RXF 393 renal 44.2% | SF-268 CNS 91.4% | SF-539 CNS 75% | UACC-257 melanoma 67.3%

O=C(CSc1nc2ccc([N+](=O)[O-])cc2[nH]1)Nc1ccc(F)cc1
inactive: NCI-H23 lung 40.4% | NCI-H226 lung 48.9% | NCI-H322M lung 86.5% | HOP-62 NSCLC 105% | NCI-H460 lung 56.8% | NCI-H522 lung 30.1% | A549/ATCC NSCLC 58.2% | 786-0 renal 62.7% | DU-145 prostate 66.8% | K-562 leukemia 42.1% | MALME-3M melanoma 36.3% | MDA-MB-231 breast 80.3% | RXF 393 renal 87.8% | SF-268 CNS 68.8% | SF-295 CNS 52.1% | SF-539 CNS 79.8% | UACC-257 melanoma 44.5% | M14 melanoma 59.9%

COc1ccc2[nH]cc(-c3nc(-c4cn(C)c5c(Cl)nccc45)cs3)c2c1
active: UACC-257 melanoma -33%
inactive: NCI-H23 lung 58.3% | NCI-H226 lung 40.8% | NCI-H322M lung 75.5% | HOP-62 NSCLC 56.6% | HOP-92 NSCLC 78.8% | NCI-H522 lung 13.9% | A549/ATCC NSCLC 33.8% | 786-0 renal 16.2% | COLO 205 colon 32.9% | DU-145 prostate 40.7% | K-562 leukemia 17.9% | MALME-3M melanoma 72.1% | MDA-MB-231 breast 48.2% | RXF 393 renal 32.5% | SF-268 CNS 73% | SF-295 CNS 37.9% | SF-539 CNS 23.3% | M14 melanoma 14%

C#Cc1cccc(Nc2ncnc3ccc(-c4cnc(N)nc4)cc23)c1
active: NCI-H322M lung -7.64% | MALME-3M melanoma 9.03% | RXF 393 renal -15.3%
inactive: NCI-H226 lung 53.2% | HOP-62 NSCLC 28.4% | NCI-H460 lung 37.8% | HOP-92 NSCLC 15% | NCI-H522 lung 10.5% | A549/ATCC NSCLC 35.9% | 786-0 renal 36.3% | DU-145 prostate 18.9% | K-562 leukemia 53.2% | MDA-MB-231 breast 12.8% | SF-268 CNS 32.7% | SF-295 CNS 26.2% | SF-539 CNS 32.4% | UACC-257 melanoma 80.7% | M14 melanoma 36.8%
